This is an account of results in PubChem BioAssay.

Activity calls are given as the source filed them. The rule behind the calls is not given here.

This test has as its system Aerobactin synthetase IucA (Klebsiella pneumoniae, hypervirulent). As to the kind of experiment: biochemical IucA inhibition screen of LOPAC library by absorbance (AID 1346212).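 Note: 100% = no compound wells and 0% = no enzyme wells.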 Conditions: IucA enzyme assay, absorbance (OD) readout; stronger effect = lower value;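 tested at 8 µM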.
In the case of `CCOC(=O)c1ncn2c1CN(C)C(=O)c1cc(F)ccc1-2`, the remaining activity is 100% (inactive). Consider `N#CC(C#N)=C(N)/C(C#N)=C/c1cc(O)c(O)c(O)c1`, for which the remaining activity is 87.7% (inactive). Take `N=c1ccn2c(n1)O[C@H]1[C@H](O)[C@@H](CO)O[C@H]12`: the remaining activity was 95.9% (inactive). The same measure for `CN(C)CCCCSC(=N)N`: 84.5% (inactive); for `CCCCN1CCC(n2c(=O)[nH]c3ccccc32)CC1`: 110% (inactive); for `CNC[C@H](O)c1ccc(O)c(O)c1`: 94.5% (inactive).

On to `CCCCNc1c(C(=O)OCC)c(C)nc2c1cnn2CC`, for which the remaining activity was 121% (inactive). For the compound `CN(C(=O)CCCOc1ccc2[nH]c(=O)ccc2c1)C1CCCCC1`, the remaining activity was 124% (inactive).

As for `CCC(=O)N1CCN(C(=O)c2ccccc2)CC1`, the remaining activity is 122% (inactive). The same measure for `C[N+](C)(C)CCCCCNCC12CC3CC(CC(C3)C1)C2`: 120% (inactive); for `OC[C@H]1O[C@@H](n2cnc3c(N[C@H]4CCC[C@@H]4O)ncnc32)[C@H](O)[C@@H]1O`: 123% (inactive); for `NC(=O)c1cn(Cc2c(F)cccc2F)nn1`: 117% (inactive). The value for `C[C@H](Cc1ccccc1)Nc1ncnc2c1ncn2[C@@H]1O[C@H](CO)[C@H](O)C1O` (stereo not given in full) was 118% (inactive); that for `COC(=O)Nc1nc2ccc(C(=O)c3cccs3)cc2[nH]1` was 117% (inactive). The value for `CC1=C(CC(=O)O)c2cc(F)ccc2/C1=C\c1ccc(S(C)(=O)=O)cc1` was 93.6% (inactive). Regarding `[Li+]`, the remaining activity is 102% (inactive). The same measure for `Cc1oncc1C(=O)Nc1ccc(C(F)(F)F)cc1`: 110% (inactive). The value for `COc1ccc2c(c1)c(CC(=O)O)c(C)n2C(=O)c1ccccc1` was 111% (inactive). In the case of `c1ccc(-c2ccccn2)nc1`, the remaining activity is 75.1% (inactive). The value for `NC/C=C\C(=O)O` was 124% (inactive). The value for `N#Cc1cc2nc(O)c(O)nc2cc1[N+](=O)[O-]` was 86.8% (inactive); that for `CN1CCc2ccccc2Cc2[nH]c3ccccc3c2CC1` was 107% (inactive). The same measure for `Nc1ncnc2c1ncn2[C@@H]1O[C@H](COP(=O)(O)OP(=O)(O)OP(=O)(O)OP(=O)(O)OC[C@@H]2O[C@H](n3cnc4c(N)ncnc43)C(O)[C@@H]2O)[C@H](O)C1O` (stereo not given in full): 91.8% (inactive); for `NC(=S)NCCCC(N)C(=O)O` (stereo not given): 102% (inactive). Turning to `NCCCCNCCCN`, the remaining activity was 107% (inactive).

`CNc1cc(NS(=O)(=O)c2ccc(N)cc2)nc(NC)n1`: the remaining activity was 104% (inactive). The value for `O=C(c1ccc(Cl)cc1)N1CCN(c2ccc([N+](=O)[O-])c3ncccc23)CC1` was 120% (inactive); that for `COc1cc(-c2ccc(=O)[nH]n2)ccc1OC(F)F` was 119% (inactive). The value for `CC1(C)CCC2=C(O1)c1ccccc1C(=O)C2=O` was 113% (inactive); that for `NC1C=CC=C(C(=O)O)C1` (stereo not given) was 125% (inactive). The same measure for `Nc1nc(Cl)nc2c1ncn2[C@@H]1O[C@H](CO)[C@@H](O)[C@H]1O`: 115% (inactive). As to `CC(C)C[C@H](NC(=O)[C@H](O)[C@H](N)Cc1ccccc1)C(=O)O`, the remaining activity is 120% (inactive). The same measure for `Cc1cc(C)c(NC(=O)C[C@H](CC(=O)O)c2cccc3ccccc23)c(C(=O)N2CCC3(CCCC3)CC2)c1`: 103% (inactive); for `CCC(NC(C)C)C(O)c1ccc(O)c(O)c1` (stereo not given): 102% (inactive); for `CC#CCOC(=O)c1c(C)nc2sc3c(c2c1N)CCC(O)C3` (stereo not given): 113% (inactive). The same measure for `CN1CCC(=C2c3ccccc3C=Cc3ccccc32)CC1`: 123% (inactive); for `NC(N)=NC(=O)Cc1c(Cl)cccc1Cl`: 119% (inactive).

`O=C(O)CCC(=O)N1CCCC1C(=O)O` (stereo not given): the remaining activity is 98.4% (inactive). The value for `Nc1cc(Cl)c(NC2=NCCN2)c(Cl)c1` was 118% (inactive); that for `N=S(=O)(O)Cc1noc2ccccc12` was 121% (inactive).
